NOMO-1 viab: STK33 inhibitor candidate reducing NOMO-1 cell viability. NOMO-1 AML viability, CellTiter-Glo luminescence, 72 h. inhibition, % (no concentration beside the values). actives 7.5% (n = 37,000). AID 2330; in the data active means inhibition above about 80%
STK33 inh: inhibitors of human STK33 kinase | AID 2322 | inhibition, % at 12.5 µM | Q9BYT3 | actives 0.44% (n = 27,000) | ADP-Glo luminescence, MBP substrate; in the data active means inhibition above about 20%
Target sequence (Q9BYT3 whole entry, looked up): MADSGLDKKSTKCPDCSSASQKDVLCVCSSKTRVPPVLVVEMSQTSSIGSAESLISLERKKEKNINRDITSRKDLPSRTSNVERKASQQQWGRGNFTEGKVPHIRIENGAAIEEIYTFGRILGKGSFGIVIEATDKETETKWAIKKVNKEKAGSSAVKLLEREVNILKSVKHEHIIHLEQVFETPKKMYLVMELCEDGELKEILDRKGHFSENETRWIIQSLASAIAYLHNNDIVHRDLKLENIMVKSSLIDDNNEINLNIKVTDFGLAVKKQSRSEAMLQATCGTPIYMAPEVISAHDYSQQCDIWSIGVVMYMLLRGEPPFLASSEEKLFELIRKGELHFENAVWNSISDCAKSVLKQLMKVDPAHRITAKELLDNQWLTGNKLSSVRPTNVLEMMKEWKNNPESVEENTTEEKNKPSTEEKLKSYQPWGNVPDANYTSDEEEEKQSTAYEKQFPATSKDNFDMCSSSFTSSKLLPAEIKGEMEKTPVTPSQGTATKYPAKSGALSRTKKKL
PD-1 reverse act: activators reversing PD-1 mediated T-cell inhibition | primary human CD4 T cells, PD-L1 beads, CellTiter-Glo 96 h | activation, % (test concentration not listed) | 29,000 tested, under 10 active | AID 2316; call rule not given here
Numbers stand for hits; . = inactive; / = no result given. The sample as a whole holds a higher share of hits than the screen did.

SMILES	NOMO-1 viab	STK33 inh	PD-1 reverse act
COc1ccc(CCNC(=S)N2CCN(c3ncccn3)CC2)cc1OC	.	.	.
N#Cc1c(N)nc(Sc2ccc(Cl)cc2)c(C#N)c1-c1ccccc1	101.5	/	.
Cc1ccc(S(=O)(=O)Nc2ccc3c(c2)CC(=O)N([C@@H](C)CO)C[C@H](C)[C@H](CN(C)Cc2ccc(-c4ccccc4)cc2)O3)cc1	.	.	/
CCN1CCOC(CC(=O)Nc2cc(C(=O)OC)cc(C(=O)OC)c2)C1=O (stereo unspecified)	.	.	/
O=C(/C=C/C=C/c1ccc2c(c1)OCO2)N1CCCC1	/	.	/
COc1ccc(C)cc1NC(=O)CSc1nc2ccccc2c(=O)n1-c1ccc(Cl)cc1	.	.	.
COc1ccc(/C=C2\Oc3cc(O)cc(O)c3C2=O)cc1O	.	31	.
COc1ccc(NC(=O)CCCSc2nc(N)c3c(C)c(C)sc3n2)cc1	.	.	/
COc1cc(N)c(Cl)cc1C(=O)N[C@H]1CCN(CCCOc2ccc(F)cc2)C[C@H]1OC	.	.	/
Cc1ccc(S(=O)(=O)Nc2ccc3c(c2)CC(=O)N([C@H](C)CO)C[C@@H](C)[C@@H](CN(C)Cc2ccc4c(c2)OCO4)O3)cc1	.	/	.
C[C@H]1CN([C@@H](C)CO)C(=O)Cc2cc(NS(=O)(=O)c3ccc(Cl)cc3)ccc2O[C@H]1CN(C)Cc1ccc(Cl)c(Cl)c1	97.2	.	.
C[C@H]1CN([C@@H](C)CO)C(=O)Cc2cc(NC(=O)c3ccncc3)ccc2O[C@@H]1CN(C)Cc1ccc(C(=O)Nc2ccccc2N)cc1	.	/	.
Nc1cc(C(F)(F)F)ccc1Oc1ccc(C2CCCCC2)cc1	113.4	/	.
C[C@H](CO)N1C[C@H](C)[C@@H](CN(C)Cc2ccc(C(F)(F)F)cc2)Oc2ccc(NC(=O)Nc3ccc(F)cc3)cc2C1=O	119	/	.
C=Cc1cncc2c(=O)n3c(cc12)-c1[nH]c2ccccc2c1CC3	.	.	.
C[C@@H]1CN([C@@H](C)CO)C(=O)c2cccc(NC(=O)Nc3ccccc3)c2O[C@H]1CN(C)C(=O)Nc1ccc(C(F)(F)F)cc1	.	/	.
COc1cccc(-c2nc(SCC(=O)Nc3cccc(C(F)(F)F)c3)[nH]c(=O)c2C#N)c1	.	.	.
C[C@H]1CN([C@@H](C)CO)C(=O)Cc2cc(NS(=O)(=O)c3ccc(Cl)cc3)ccc2O[C@H]1CN(C)Cc1ccc(C(=O)Nc2ccccc2N)cc1	139	/	.
COc1ccc(-n2c(CC#N)nnc2SCc2c(C)c(C)c(C)c(C)c2C)cc1	102	/	.
C[C@H](CO)N1C[C@H](C)[C@@H](CN(C)Cc2ccc(-c3ccccc3)cc2)Oc2c(NC(=O)C3CC3)cccc2C1=O	89.1	/	/
C[C@H](CO)N1C[C@H](C)[C@@H](CN(C)Cc2ccc(-c3ccccc3)cc2)Oc2c(NC(=O)C3CCCCC3)cccc2C1=O	.	/	/
Cc1ccc(NC(=O)CCCN2C(=O)c3ccccc3C2=O)c([N+](=O)[O-])c1	.	.	.
O=C1c2ccccc2C(=O)N1CCCc1nc(-c2cccc([N+](=O)[O-])c2)no1	.	.	.
Oc1ccc(CNc2cccc(C(F)(F)F)c2)c2cccnc12	104	/	.
C[C@@H]1CCCCO[C@H](CN(C)Cc2ccc(C(=O)O)cc2)[C@@H](C)CN([C@H](C)CO)C(=O)c2cc(NC(=O)c3ccccc3)ccc2O1	.	.	.
SMILES	NOMO-1 viab	STK33 inh	PD-1 reverse act
C[C@@H]1CN([C@H](C)CO)C(=O)c2cccc(NC(=O)C3CCCCC3)c2O[C@@H]1CN(C)Cc1ccc(C(F)(F)F)cc1	.	/	.
CCCn1c2ccccc2c2nnc(SCC(=O)O)nc21	.	.	/
Cc1ccc(OCC(=O)NC(=S)Nc2cc(-c3nc4ncccc4o3)ccc2Cl)cc1	.	.	.
COc1ccc(OC)c(NC(=O)c2ccc(Cl)c(S(=O)(=O)Nc3ccc(C)cc3)c2)c1	93	.	.
O=C(NCCCN1CCCC1=O)Nc1ccc(Br)cc1	.	.	/
Cc1cc(C)c2c(c1C(=O)Nc1cccc(C(F)(F)F)c1)CC(C)(C)C2=O	.	/	.

Screens (PubChem)
